Source: PubChem BioAssay AID1460 (National Center for Advancing Translational Sciences (NCATS), 2008)
The whole screen tested about 270,000 compounds, of which about 5,800 (2.1%) were called active. Entries that show only a call come without a potency. Inconclusive results (about 16%) are left out. Calls follow the shape of the dose curve; as a rule, active = well fitted inhibition curve with a large enough effect; inconclusive = small, poorly fitted or top-dose-only effect; inactive = flat fitted curve, though single readings scatter. The sample as a whole holds a higher share of actives than the screen did.

biological target: Microtubule-associated protein tau (Homo sapiens) (UniProt P10636); assay: qHTS for Inhibitors of Tau Fibril Formation, Thioflavin T Binding; conditions: recombinant tau K18 P301L, heparin-induced fibrillization, ThT fluorescence; series mostly up to 57.4 µM; also: nearly all actives have a fitted effect of over 55% in size
Sequence (P10636 561-689 P618L limits assumed): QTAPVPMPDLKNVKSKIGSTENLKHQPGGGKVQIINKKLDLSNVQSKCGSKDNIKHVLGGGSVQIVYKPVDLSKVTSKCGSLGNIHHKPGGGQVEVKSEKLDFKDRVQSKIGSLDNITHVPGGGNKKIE
Method in brief: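 Using a mix of unlabeled (15 uM) and Alexa 594-labeled (0.24 uM) tau K18 P301L, heparin-triggered fibrillization over 6 hr at 37 C was scored by ThT fluorescence.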
Potency is read from the fitted curve at half-maximal effect.

SMILES	Potency
Cc1c(C(=O)N/N=C/c2ccccc2)[nH]c2c([N+](=O)[O-])cccc12	inactive
COc1ccc(S(=O)(=O)c2cn(C)c3cc(N4CCCCC4)c(F)cc3c2=O)cc1	inactive
Clc1cccc(-n2ncc3c(NCCc4ccccc4)ncnc32)c1	inactive
O=C(NC1CC(=O)N(c2ccccc2)C1)c1ccco1 (stereo not given)	inactive
O=C1/C(=C\c2cccnc2)CN(Cc2ccccc2)C/C1=C\c1cccnc1	14.1 µM (active)
Cc1ccc(C2C3=C(Nc4[nH]n(-c5ccccc5)c(=O)c42)c2ccccc2C3=O)cc1 (stereo not given)	7.94 µM (active)
O=C(Cn1cnc2c(oc3ccccc32)c1=O)Nc1ccc(OC(F)(F)F)cc1	inactive
CCc1ccc(S(=O)(=O)c2nnn3c2nc(N2CCN(CC)CC2)c2sccc23)cc1	inactive
CC(=O)c1ccc(NC(=O)CSc2nc(-c3ccccc3F)nc3c2c(=O)n(C)c(=O)n3C)cc1	inactive
O=c1c(NCc2cccs2)nccn1-c1ccccc1	inactive
Cc1ccc(S(=O)(=O)c2cn(Cc3ccccc3)c3cc(N4CCCC4)c(F)cc3c2=O)c(C)c1	inactive
Cc1cc(C(=O)COC(=O)CCCN2C(=O)c3ccccc3C2=O)c(C)n1C	inactive
COc1ccc(C/C(C)=N/NC(=O)c2cc(C)oc2C)cc1	inactive
CCN(CC)c1ccc(/C=N/NC(=O)c2cnccn2)c(O)c1	5.62 µM (active)
CCOC(=O)C1=NO[C@@]2(C=C(Br)C(=O)[C@H]3O[C@H]32)C1	15.8 µM (active)
CCCN1C(=O)C(O)(CC(=O)c2ccc(CC)cc2)c2cc(Br)ccc21 (stereo not given)	inactive
CCOC(=O)c1cccc(NC(=O)c2cc(S(=O)(=O)N3CCCC(C)C3)cn2C)c1 (stereo not given)	inactive
COC(=O)Cc1[nH]n(-c2nc3ccccc3s2)c(=O)c1C(C)=Nc1ccc(OC)cc1	inactive
CN1/C(=C\C=C2\N=C(c3ccc(F)cc3)OC2=O)C(C)(C)c2ccccc21	28.2 µM (active)
CCC(=O)Nc1ccc(C(=O)Nc2cccc(OC)c2)cc1	inactive
COc1cc(/C=N/NC(=O)CCc2n[nH]c(=O)[nH]c2=O)ccc1O	inactive
Cc1ccc(-n2c(SCC(=O)Nc3cccc(F)c3)nc3c(oc4ccccc43)c2=O)cc1C	inactive
O=C(Nc1c2c(nc3ccccc13)CCCC2)c1ccccc1Br	inactive
Oc1c(C=Nc2cccc3nsnc23)ccc2ccccc12	2.24 µM (active)
Cc1ccc(-c2ccc(/C=N/NC(=O)CN3CCOCC3)o2)cc1[N+](=O)[O-]	15.8 µM (active)

SMILES	Potency
Cc1ccccc1C(=O)Nc1cc(C)c(O)c(-c2nc3ccccc3o2)c1	inactive
COCC(C)NS(=O)(=O)c1ccc(N2CCCCS2(=O)=O)cc1 (stereo not given)	inactive
COC(=O)CSc1nc(C)c2ccc(OC)cc2n1	inactive
Cc1ccc2c(c1)-c1c(cnn1CC(=O)Nc1ccccc1C#N)CO2	inactive
Cc1ccc2sc(N(Cc3cccnc3)C(=O)C3COc4ccccc4O3)nc2c1C (stereo not given)	inactive
COc1ccc(S(=O)(=O)N2CCOCC2)cc1C(=O)Nc1nc2ccccc2s1	inactive
O=C(CCC1N=C2c3ccccc3N=C(SCc3ccccc3F)N2C1=O)NCCc1ccccc1 (stereo not given)	inactive
Clc1ccccc1CSc1nnc(-c2ccco2)c(-c2ccco2)n1	17.8 µM (active)
Cc1ccc(NS(=O)(=O)c2ccc(N/N=C/c3ccccc3OCC(=O)O)c([N+](=O)[O-])c2)c(C)c1	12.6 µM (active)
CCc1nnc(NC(=O)/C=C/c2ccc(C)o2)s1	inactive
CCOC(=O)c1cc2n(c1N)-c1ccccc1C2=O	14.1 µM (active)
CCC(Sc1nnc(-c2ccc(OC)cc2)c(-c2ccc(OC)cc2)n1)C(=O)NC1CCCCC1 (stereo not given)	inactive
O=C(CSc1nc(=O)[nH]c2c1CCCC2)Nc1cc(C(F)(F)F)ccc1Cl	inactive
Cc1ccc(C(=O)c2ccc(N3CCN(C)CC3)c([N+](=O)[O-])c2)cc1	inactive
CCOc1cccc(CNC(=O)c2ccc(N3CCCC3)c(NC(=O)Nc3ccccc3CC)c2)c1	inactive
O=[N+]([O-])c1cccc2ncccc12	inactive
Cc1ccc2nc(CNC(=O)c3ccccc3)[nH]c2c1	inactive
COc1cc(SC#N)ccc1N=Cc1c(C)[nH]n(-c2ccc(C)cc2)c1=O	14.1 µM (active)
O=c1[nH]n2c(=O)c3c([nH]c2c1N=Nc1ccccc1)CCC3	3.16 µM (active)
O=C(CN1C2=NCCN2c2ccccc21)c1cccs1	inactive
CC(c1ccco1)N(C(=O)COc1ccccc1[N+](=O)[O-])c1ccccn1 (stereo not given)	inactive
Cc1cccc(C2CC(=O)Oc3c2c(=O)n(C)c2ccccc32)c1 (stereo not given)	inactive
CCn1cc(C(=O)N2CCN(c3cc(C)ccc3C)CC2)c(=O)c2cc(S(=O)(=O)N(C)C3CCCCC3)ccc21	inactive
Cc1ccc(CCNC(=O)c2nnc(Cc3cccc(F)c3)o2)cc1	inactive
N/C(=N\OC(=O)Cc1ccccc1[N+](=O)[O-])c1ccc(Br)cc1	inactive

SMILES	Potency
Cc1cc(C=O)c(C)n1-c1ccc(NC2CCCCC2)c([N+](=O)[O-])c1	14.1 µM (active)
Cc1ccc(CN2CCC(CNC(=O)c3cnn(-c4ccc(C)cc4)c3C3CCN(C(=O)OC(C)(C)C)CC3)CC2)cc1	inactive
O=C1c2ccccc2-c2ncnc3c(N4CCOCC4)cc(N4CCOCC4)c1c23	8.91 µM (active)
COc1ccc(NC(=O)CN2CCCN(Cc3ccccc3)S2(=O)=O)cc1	inactive
O=C1N/C(=C/c2cccs2)C(=O)N1Cc1ccc(F)cc1	inactive
O=C(O)c1ccc2c(c1)C(=O)N(NC(=O)c1ccc(O)cc1)C2=O	inactive
CCS(=O)(=O)c1cc([N+](=O)[O-])c(Sc2ccccc2N)s1	10 µM (active)
Cc1ccc(-n2nc(C)c3c(C)cc(=O)n(CC(=O)Nc4ccc(C(C)C)cc4)c32)cc1	inactive
COc1ccc(C(=O)Nc2nc(-c3ccc(S(=O)(=O)N4CCOCC4)cc3)cs2)cc1	inactive
CCOc1ccc(CNCc2c(C(=O)O)c(C)n(Cc3cccc(OC)c3)c2C)cc1OC	inactive
Cc1ccc(-c2cn3c(n2)sc2cc(C(=O)NCCCc4ccccc4)ccc23)cc1	inactive
Cc1cccc(C(=O)NNC(=O)c2cccc([N+](=O)[O-])c2)c1	inactive
Fc1ccc(Nc2nnns2)cc1	28.2 µM (active)
CC1Cc2cc(S(=O)(=O)CCC(=O)Nc3ccc(F)c(Cl)c3)ccc2N1C(=O)C1CC1 (stereo not given)	inactive
Cc1c(/C=N\NC(=O)c2cc3ccccc3o2)c2ccccc2n1C	3.55 µM (active)
CCOc1ccc(/C=N/Nc2nncc(-c3ccccc3)n2)cc1OC	2.24 µM (active)
COc1ccc(NC(=O)N2CCCn3nc(C)cc32)cc1OC	inactive
CC(C)OCCCn1c(SCC(=O)c2ccccc2)nc2c(sc3ccccc32)c1=O	inactive
COc1cc(C=O)c(Br)cc1OCC(=O)NCc1ccccc1	inactive
O=C1CN(C(=O)Nc2ccccc2C(F)(F)F)C(c2ccccc2)c2c(sc3c2CCCC3)N1 (stereo not given)	inactive
COc1cccc2sc(NNC(=O)c3nc4ccccc4s3)nc12	7.94 µM (active)
CCOc1cccc(/C=N/N2C(=O)CSC2=S)c1O	22.4 µM (active)
O=[N+]([O-])c1cccc(Nc2c3ccccc3nc3ccccc23)c1	inactive
CCOC(=O)CNC(=O)c1cc2c(=O)n3cccc(C)c3nc2s1	inactive
O=C(CSc1nnc(-c2ccncc2)n1-c1ccccc1)Nc1ccc(Cl)c(Cl)c1	inactive

SMILES	Potency
O=C(O)c1ccccc1C(=O)Nc1ccccc1[N+](=O)[O-]	inactive
Cc1ccc(C(=O)N2c3ncnn3C3(CCCCC3)[C@@H]3CCCC[C@@H]32)cc1	inactive
COc1ccc2c(c1)C(=C(C#N)C#N)C(=O)N2CCc1ccccc1	28.2 µM (active)
Cn1c(=O)oc2cc(S(=O)(=O)CCC(=O)NCCc3ccc(Cl)cc3)ccc21	inactive
CC(C)OC(=O)c1c(NC(=O)c2ccco2)sc2c1CCCC2	inactive
Cc1c(C(=O)N2CCCC2)oc2c1-c1nn(CC(=O)NCc3ccc(OC(C)C)cc3)cc1CC2	inactive
Cc1c(NC(=O)Nc2ccccc2)cccc1[N+](=O)[O-]	inactive
O=C(Nc1ccccc1Cl)N1CCC(CN2CCCCC2)CC1	inactive
COc1cc(-c2noc(-c3ccc(N4CCCC4)c([N+](=O)[O-])c3)n2)cc(OC)c1OC	inactive
COc1ccc(N2C(=O)CC(Nc3ccc(F)cc3)C2=O)c([N+](=O)[O-])c1 (stereo not given)	inactive
COc1ccc(NC(=O)Nc2cccc(-c3noc(C)n3)c2)cc1	inactive
CCCCN(C)c1nnc(NC(=O)Nc2ccc(Br)c(C)c2)s1	inactive
CCOc1ccc(N=C2SC(C(=O)O)CC(=O)N2C)cc1 (stereo not given)	inactive
O=C(O)/C=C/C(=O)NNc1ccc([N+](=O)[O-])cc1	15.8 µM (active)
COc1ccccc1NC(=O)Cn1cnc2ccc(S(=O)(=O)N3CCC(C)CC3)cc2c1=O	inactive
Cc1ccc(C)c(Oc2c(C(F)(F)F)oc3c(CN4CCN(C)CC4)c(O)ccc3c2=O)c1	inactive
CCc1nnc2c3ccccc3nc(N3CCN(c4ccc(C)cc4C)CC3)n12	inactive
O=C(NCc1cccnc1)C(=O)NCC(c1cccnc1)N1CCN(c2ccccc2)CC1 (stereo not given)	inactive
COc1ccc(/C=C(/CC(=O)Nc2ccc(C)cc2)c2nc3ccccc3s2)cc1	inactive
COC(=O)c1[nH]c2ccc(Br)cc2c1NC(=O)Oc1ccccc1	15.8 µM (active)
Cc1cc(C)c(NC(=O)CSc2nc3nccnc3c(=O)n2CCc2c[nH]c3ccccc23)c(C)c1	inactive
COc1ccc2c(c1OC)C(=O)OC2Nc1nc(-c2ccccc2)cs1 (stereo not given)	17.8 µM (active)
O=C(Nc1nc(-c2ccc(-c3ccccc3)cc2)cs1)c1cnccn1	inactive
CC(=O)c1ccc(NC(=O)c2nc(-c3ccc(C)cc3)n3c2CCCCC3)cc1	inactive
COc1ccc(CNC(=O)C2=Cc3cccc(OC)c3OC2)cc1OC	inactive
